The text below walks through data of ChEMBL document CHEMBL1157539, “Thousands of chemical starting points for antimalarial lead identification” (Nature, 2010).

What all share (format): functional
Assay [1] concerns Plasmodium falciparum. The experiment in a line: GSK_TCMDC: Inhibition of Plasmodium falciparum 3D7 in whole red blood cells, using parasite LDH activity as an index of growth. Test compounds present at 2uM.
Assay [2] relates to Plasmodium falciparum. The experiment in a line: GSK_TCMDC: Inhibition of Plasmodium falciparum Dd2 in whole red blood cells, using parasite LDH activity as an index of growth. Test compounds present at 2uM.
The test system of assay [3] is HepG2. Nature of the assay: GSK_TCMDC: Percent inhibition of human HepG2 cell line. Test compounds present at 10uM.

In the case of `O=C(Nc1ccc(-c2nc3cc4ccccc4cc3[nH]2)cc1)c1cccc(Br)c1`, the Inhibition in assay [1] is reported as 100%; in assay [2], 89%; in assay [3], 50%.
In the same order, the values of `CC[C@H](C)CNC(=O)c1ccnc(-c2cccc(CN3CCC(N4CCCC4)CC3)c2)c1.O=C(O)C(F)(F)F` are 97%, 12% and 0%.
With `Cc1cccc2nc(-c3ccc(-c4ccc(NC(=O)C5CCN(C)CC5)cc4)cc3)[nH]c12`, the Inhibition came to 100% in assay [1], 92% in assay [2] and 28% in assay [3].
As to `O=C(Nc1ccc(Cn2ncc(N3CCCNCC3)c(Cl)c2=O)cc1)Nc1cccc(SC(F)(F)F)c1.O=C(O)C(F)(F)F`, the Inhibition in assay [1] is 92%; in assay [2] it was 33%; in assay [3] it was 12%.
For `Oc1cccc(/C=N/Nc2ccnc3cc(Cl)ccc23)c1`, in that order: 100%, 95% and 0%.
In the same order, the values of `Cc1ccc(C(=O)Cn2nc(-c3ccc(C)c(S(=O)(=O)N4CCCCC4)c3)ccc2=O)cc1` are 99%, 76% and 6%.
For `Cc1cc2cc(-c3ccc(CN)cc3)ccc2nc1N`, in that order: 92%, 8% and 18%.
For the molecule `CON(CCCN(C)C)C(=N)N.Cl`, the Inhibition in assay [1] stood at 92%; in assay [2] it was 0%; in assay [3], 3%.
For `Cc1noc(C)c1-c1cccc(CNCc2ccc(-c3ccc(-c4nc5cc(F)ccc5[nH]4)s3)cc2)c1.O=C(O)C(F)(F)F`, in that order: 100%, 93% and 45%.
For `CCCC(=O)Nc1ccc(OCCCN(Cc2ccccc2C(F)(F)F)c2ccc(C#N)c(C(F)(F)F)c2)cc1`, in that order: 89%, 79% and 0%.
For `CC(C(=O)N1CCCC1)N1CCN(C(c2ccccc2)c2ccccc2)CC1` (stereo not given), in that order: 82%, 56% and 0%.
As to `N#Cc1ccc2[nH]cc(CN3CCC4(CC3)CN(CCNCc3ccccc3)C(=O)O4)c2c1.O=C(O)C(F)(F)F`, the results for the Inhibition in assay [1], in assay [2] and in assay [3] were 100%, 0% and 0%, respectively.
For the molecule `COc1cc2nc(N3CCN(C(=O)c4c(Cl)nsc4-c4ccccc4Cl)CC3)nc(N)c2cc1OC.O=C(O)C(F)(F)F`, the Inhibition in assay [1] was found to be 100%; in assay [2], 100%; in assay [3], 57%.
For `CC(C)c1ccc(-c2nc3cc(Cl)cnc3[nH]2)cc1`, the Inhibition turned out to be 87% in assay [1], 77% in assay [2] and 3% in assay [3].
In the same order, the values of `N#Cc1cccc(C(=O)Nc2ccc(-c3cccc(CN4CCCC4)c3)cc2)c1.O=C(O)C(F)(F)F` are 100%, 79% and 15%.
Consider `C=CCc1ccccc1OCC(O)CN(C1CCCCC1)C1CCCCC1.Cl` (stereo not given), for which the Inhibition in assay [1] is listed as 93%; in assay [2], 84%; in assay [3], 50%.
In the same order, the values of `Cl.N#Cc1ccc2c(c1)CCN(CCC1CCC(NC(=O)c3cc4ccccc4[nH]3)CC1)CC2` (stereo not given) are 89%, 25% and 17%.
As for `Cc1cc(N/N=C/c2cccc([N+](=O)[O-])c2)c2cc(F)ccc2n1`, the Inhibition amounted to 100% in assay [1], 99% in assay [2] and 3% in assay [3].
For `COCCN1CCC(CN(C)CC(C)(C)c2nc(-c3ccc(Cl)c(O)c3)c(-c3ccncc3)[nH]2)CC1.Cl`, in that order: 94%, 10% and 0%.
For `Cc1ccc(Nc2nc3cc(Nc4ccnc(Nc5cccc(CS(C)(=O)=O)c5)n4)ccc3o2)cc1.O=C(O)C(F)(F)F`, the Inhibition in assay [1] is recorded as 100%; in assay [2], 81%; in assay [3] it was 55%.
For `O=C(Nc1n[nH]c2nc(-c3ccco3)c(Br)cc12)c1ccc(CN2CCCC2)cc1.O=C(O)C(O)C(O)C(=O)O`, in that order: 100%, 53% and 1%.
For `Cc1nnsc1C(=O)Nc1cccc(-c2ccc(-c3nc4ccccc4[nH]3)cc2)c1`, in that order: 100%, 58% and 48%.
For `O=C(Nc1ccc(N2CCNCC2)cc1)c1ccn2ncc(-c3cccc(Cl)c3)c2n1`, in that order: 96%, 53% and 79%.
Regarding `COc1ccc(CN2CCCN(Cc3cccc(NC(=O)c4ccc(Cl)c(Cl)c4)c3)CC2)cc1.O=C(O)C(F)(F)F`, the Inhibition in assay [1] is listed as 86%; in assay [2], 19%; in assay [3], 38%.
Consider `O=C(/C=C/c1ccc(Cl)c(Cl)c1)NCCCCCN1CCC(C(=O)Nc2cccc(Cl)c2)CC1`, for which the results for the Inhibition in assay [1], in assay [2] and in assay [3] were 100%, 0% and 48%, respectively.
For `Cl.Nc1c2c(nc3cc(NC(=O)c4ccc([N+](=O)[O-])cc4)ccc13)CCCC2`, the Inhibition in assay [1] turned out to be 100%; in assay [2], 58%; in assay [3] it was 11%.
In the same order, the values of `O=C(Nc1ccc(Cl)cc1)N(CC1CC2CCC(C1)N2Cc1ccc(C(F)(F)F)cc1)c1ccc(N2CCOCC2)c(F)c1` (stereo not given) are 85%, 36% and 31%.
For `CC(=O)c1ccc(N2C(=O)C3C(Cc4ccc(OC(C)(C)C)cc4)NC4(C(=O)N(Cc5ccc(C(C)(C)C)cc5)c5ccccc54)C3C2=O)cc1` (stereo not given), in that order: 86%, 81% and 13%.
For the molecule `COc1ccccc1N1CCN(CCCCNC(=O)c2ccc(NC(=O)c3cc4ccccc4o3)cc2)CC1`, the Inhibition in assay [1] worked out at 84%; in assay [2], 2%; in assay [3], 9%.
Take `O=C(NCc1ccccn1)C(c1cc2ccccc2o1)N1CCN(C(c2ccccc2)c2ccccc2)CC1` (stereo not given): the Inhibition in assay [1] is given as 95%; in assay [2], 68%; in assay [3] it was 17%.
Regarding `CC(=O)c1ccc(O)c(CC(O)CO)c1` (stereo not given), the results for the Inhibition in assay [1], in assay [2] and in assay [3] were 100%, 0% and 3%, respectively.
For `CCc1c(CCNCCCCCCNC(C)(C)Cc2ccc3c(c2CC)OCO3)ccc(OC)c1OC.Cl`, in that order: 100%, 50% and 100%.
In the same order, the values of `Cc1[nH]c(C)c(-c2ccc(-c3ccc(OC(F)(F)F)cc3)cc2)c(=O)c1Br` are 96%, 97% and 33%.
In the same order, the values of `O=C(c1ccc(F)c2ccccc12)N1CCc2cc3nccc(N4CCN5CCC[C@H]5C4)c3cc21` are 90%, 54% and 0%.
For the molecule `O=C(NCC1CCN(Cc2cccc(C(F)(F)F)c2)C1)c1cc(-c2cccc(C(F)(F)F)c2)cs1.O=C(O)C(F)(F)F` (stereo not given), the Inhibition in assay [1] came to 100%; in assay [2] it was 74%; in assay [3], 35%.
In the same order, the values of `Cc1ccc(NC(=O)c2cc(Br)cc(N3CCC(N(C)C)CC3)c2)cc1F.O=C(O)C(F)(F)F` are 100%, 80% and 23%.
In the same order, the values of `O=C(c1ccc([N+](=O)[O-])o1)N1CCN(c2nc3c(F)cc(F)cc3s2)CC1` are 93%, 86% and 0%.
In the same order, the values of `CC(C)NCc1ccc(-c2cccc(-c3nc4ccccc4[nH]3)c2)cc1.O=C(O)C(F)(F)F` are 100%, 34% and 21%.
In the case of `O=C(Nc1ccc(Cl)cc1)c1ccc(S(=O)(=O)NCC2CCN(CC3CCCCC3)CC2)cc1.O=C(O)C(F)(F)F`, the Inhibition in assay [1] was determined as 93%; in assay [2], 8%; in assay [3], 40%.
For the molecule `CC(C)(C)OC(=O)/C=C(\C(=O)OCc1ccc([N+](=O)[O-])cc1)c1csc(NC(c2ccccc2)(c2ccccc2)c2ccccc2)n1`, the Inhibition is reported as 96% in assay [1], 97% in assay [2] and 2% in assay [3].
In the same order, the values of `Cc1nc(-c2nc(NCCc3cnccn3)ncc2-c2ccsc2)sc1C` are 98%, 40% and 0%.
For `COc1cccc(Nc2nc(C)cc(Nc3cccc(C#N)c3)n2)c1`, in that order: 100%, 92% and 0%.
In the same order, the values of `CCc1cn2c3c(cc(C(=O)N[C@@H](Cc4ccccc4)[C@H](O)CNC4CCCC4)cc13)N(C)S(=O)(=O)CC2` are 100%, 99% and 6%.
As to `CN1CCC(Oc2ccc(CN3CC[C@H](NC(=O)c4ccc(Cl)c(Cl)c4)C3)cc2Cl)C1.O=C(O)C(F)(F)F` (stereo not given in full), the Inhibition in assay [1] came out at 100%; in assay [2] it was 78%; in assay [3], 68%.
In the same order, the values of `Cc1ccc(CN2CCCN(Cc3cccc(C(=O)Nc4ccc(C(C)(C)C)cc4)c3)CC2)s1.O=C(O)C(F)(F)F` are 85%, 4% and 31%.
In the same order, the values of `COc1ccc(F)cc1-c1cccc(CNC2CCN(CC3Cn4c(=O)ccc5ccc(F)c3c54)CC2)c1.O=C(O)C(F)(F)F` (stereo not given) are 100%, 27% and 46%.
Consider `Cc1ccccc1C1CCN(C2CCC(NC(=O)c3csc(-c4cccc(Cl)c4)n3)CC2)CC1` (stereo not given), for which the Inhibition amounted to 85% in assay [1], 42% in assay [2] and 33% in assay [3].
As for `Cc1cnc(Nc2cccnc2)nc1Nc1ccccc1C(=O)NC(C)C`, the Inhibition turned out to be 85% in assay [1], 26% in assay [2] and 9% in assay [3].
On to `COc1ccccc1-n1ccnc1SCC(=O)Nc1cccc(C(F)(F)F)c1`, for which the Inhibition in assay [1] is reported as 95%; in assay [2], 96%; in assay [3] it was 1%.
Take `CC(=O)N/N=C/[C@H](CCc1ccccc1)NC(=O)[C@H](CC(C)C)NC(=O)c1cccc(OCCN2CCOCC2)c1`: the Inhibition in assay [1] was found to be 94%; in assay [2], 78%; in assay [3] it was 13%.
In the same order, the values of `Cl.c1ccc2c(NCCCCCCNc3ccnc4ccccc34)ccnc2c1` are 100%, 12% and 43%.
With `O=C(NC1CC1)c1ccc(N2CCCCN2CCc2ccccc2)c(C(F)(F)F)c1.O=C(O)C(F)(F)F`, the Inhibition in assay [1] was found to be 98%; in assay [2], 84%; in assay [3], 0%.
For `O=C(Nc1ccc(-c2nc3ccccc3[nH]2)cc1)C1CCCN(CC2CC2)C1` (stereo not given), in that order: 89%, 8% and 6%.
As to `CCC(c1ccccc1)c1nn2c(-c3cccs3)nnc2s1` (stereo not given), the Inhibition in assay [1] is reported as 97%; in assay [2], 95%; in assay [3], 10%.
In the same order, the values of `Fc1ccc2[nH]c(-c3ccc(-c4ccc(CN5CCC(CCN6CCCCC6)CC5)cc4)s3)nc2c1.O=C(O)C(F)(F)F` are 100%, 100% and 96%.
On to `Cc1cc2nc(-c3ccc(C(=O)NC4CCN(Cc5ccccc5)CC4)s3)[nH]c2cc1C`, for which the Inhibition is recorded as 99% in assay [1], 82% in assay [2] and 33% in assay [3].
In the same order, the values of `COc1c(C2CCN(CCCCNC(=O)c3cc(-c4ccc(C#N)cc4)n[nH]3)CC2)ccc2c1CCCC2` are 86%, 15% and 36%.
In the same order, the values of `Cl.N#Cc1ccc2c(c1)CCN(CCC1CCC(NC(=O)c3cc4cccc(Cl)c4[nH]3)CC1)CC2` (stereo not given) are 99%, 78% and 34%.
In the same order, the values of `CCCCC(O)c1cc(O)c2c(c1)OC(C)(C)CC2C1=CCN(Cc2ccc3ccccc3c2)CC1` (stereo not given) are 100%, 97% and 7%.
Turning to `CC(=O)N1N=C(c2ccc(F)cc2)Sc2c1nc(C1CCCCC1)n2C(C)=O`, the values for the Inhibition in assay [1], in assay [2] and in assay [3] were 92%, 9% and 4%, respectively.

Broadly, the Inhibition is the drop in the measured response relative to a control, in per cent. Lower therefore signals a weak effect.
